Experimental data taken from PubChem BioAssay AID1159580 (chemical genetic matrix, 2015).
The campaign covered roughly 5,500 compounds. About 2,000 (36%) were called active. Inconclusive results (about 18%) are left out. Rule as the data show it: active = normalized growth mostly below about 0.91 (no sharp cut-off); inconclusive = no clear call, values can overlap the other calls; inactive = mostly above about 0.92. The list shows a part of the results.

Assay: chemical genetic growth profiling, strain panel (AID 1159580);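 also: tested at 20 µM; growth read once vehicle control cultures reached saturation at 30 °C; 1 = growth at the plate median or of vehicle wells; lower values mean less growth of the strain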
Conditions: S. cerevisiae deletion strains, growth OD

Measured: normalized growth

C#CCn1c(=O)c2c(ncn2C)n(C)c1=O
inactive: locus YAL013W, strain DEP1, active compounds read low 0.982 | locus YAL040C, strain CLN3, active compounds read low 1.01 | locus YCL061C, strain MRC1 (second series), active compounds read low 1.01 | locus YDR150W, strain NUM1, active compounds read low 0.999 | locus YDR363W, strain ESC2, active compounds read low 0.989 | locus YER002W, strain NOP16, active compounds read low 0.997 | locus YGR078C, strain PAC10, active compounds read low 1.01 | locus YGR229C, strain SMI1, active compounds read low 1.03 | locus YJR075W, strain HOC1, active compounds read low 0.994 | locus YMR263W, strain SAP30, active compounds read low 0.995 | locus YMR307W, strain GAS1, active compounds read low 1.01 | locus YNL175C, strain NOP13, active compounds read low 0.998 | locus YNL197C, strain WHI3, active compounds read low 0.977 | locus YNL224C, strain SQS1, active compounds read low 1.01 | locus YNL322C, strain KRE1, active compounds read low 0.987 | locus YOR083W, strain WHI5 (second series), active compounds read low 0.965 | locus YPL241C, strain CIN2, active compounds read low 1
